# Data published in the supplement of paper PMC10849652.
# The full data set covers some 8,800 targets. This sample favours those with a hit. About 0.5% of all pairs of compound and target were hits. A number with no mark means an inactive call.
# Compound: CC1=C2C(=CC=C1)N=C(N(C2=O)C3=CC=CC=C3C)CN4C=NC5=C(N=CN=C54)N
# Test: log2 fold change, soluble protein after heating vs DMSO (PISA); higher = thermal stabilisation; K562 lysate, 10 uM; active = over 0.2 and 3.5 SD of the protein, either way, in both replicates (recomputed)
# How it was run: (§1)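 A 30 min treatment with 10 μM compound was applied to crude K562 extract at 1 mg/mL protein in PBS pH 7.4 with 1 mM MgCl2. Heating for 3 min spanned 48°C-58°C, after which aliquots were pooled, adjusted to 0.5% NP-40 at 4°C and spun at 21,000xg for 90 min. TMTpro 16plex LC-MS/MS of the supernatant, with channel sums equalised, gave values recorded as log-two fold change in thermal stability against solvent controls, from duplicates.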
# Chain of UniProt P41567 (P41567 whole entry, looked up): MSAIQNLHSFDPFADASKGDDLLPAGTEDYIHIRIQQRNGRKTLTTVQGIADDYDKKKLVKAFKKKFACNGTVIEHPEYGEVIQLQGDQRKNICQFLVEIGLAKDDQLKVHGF
# Chain of UniProt P34913 (P34913 whole entry, looked up): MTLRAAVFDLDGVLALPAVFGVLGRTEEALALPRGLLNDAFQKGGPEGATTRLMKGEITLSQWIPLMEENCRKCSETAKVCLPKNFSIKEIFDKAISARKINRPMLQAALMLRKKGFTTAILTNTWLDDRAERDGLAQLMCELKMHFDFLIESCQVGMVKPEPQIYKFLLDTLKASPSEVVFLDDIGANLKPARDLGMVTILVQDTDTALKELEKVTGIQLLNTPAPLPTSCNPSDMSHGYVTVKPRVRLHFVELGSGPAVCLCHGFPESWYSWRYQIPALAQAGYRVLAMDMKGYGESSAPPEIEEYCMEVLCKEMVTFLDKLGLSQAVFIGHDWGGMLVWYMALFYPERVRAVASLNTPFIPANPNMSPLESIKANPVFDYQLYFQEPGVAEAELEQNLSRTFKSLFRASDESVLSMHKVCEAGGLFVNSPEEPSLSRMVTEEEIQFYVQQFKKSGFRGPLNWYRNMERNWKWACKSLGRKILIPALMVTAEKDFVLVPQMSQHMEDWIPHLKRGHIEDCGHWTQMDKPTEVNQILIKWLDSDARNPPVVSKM
# Chain of UniProt P11474 (P11474 whole entry, looked up): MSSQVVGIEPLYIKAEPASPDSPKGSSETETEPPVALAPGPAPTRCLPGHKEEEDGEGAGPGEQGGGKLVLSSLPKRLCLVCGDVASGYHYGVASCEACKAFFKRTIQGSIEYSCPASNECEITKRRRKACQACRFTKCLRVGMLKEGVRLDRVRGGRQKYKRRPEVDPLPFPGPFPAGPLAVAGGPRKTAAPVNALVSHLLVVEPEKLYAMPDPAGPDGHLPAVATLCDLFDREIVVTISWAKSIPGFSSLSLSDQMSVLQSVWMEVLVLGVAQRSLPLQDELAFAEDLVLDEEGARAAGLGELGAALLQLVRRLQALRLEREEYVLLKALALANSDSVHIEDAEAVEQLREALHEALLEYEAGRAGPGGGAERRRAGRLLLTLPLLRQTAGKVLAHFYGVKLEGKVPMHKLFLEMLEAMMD
# Chain of UniProt Q9UBQ6 (Q9UBQ6 whole entry, looked up): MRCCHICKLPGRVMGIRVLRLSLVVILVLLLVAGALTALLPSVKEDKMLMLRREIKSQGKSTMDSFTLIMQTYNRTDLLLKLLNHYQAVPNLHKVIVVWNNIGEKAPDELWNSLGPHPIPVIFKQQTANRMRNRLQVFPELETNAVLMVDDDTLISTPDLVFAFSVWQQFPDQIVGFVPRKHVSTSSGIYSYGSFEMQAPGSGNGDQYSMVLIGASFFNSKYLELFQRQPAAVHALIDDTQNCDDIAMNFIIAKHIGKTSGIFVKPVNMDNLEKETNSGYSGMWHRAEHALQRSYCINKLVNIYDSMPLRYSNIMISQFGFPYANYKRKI
# Chain of UniProt O43768 (O43768 whole entry, looked up): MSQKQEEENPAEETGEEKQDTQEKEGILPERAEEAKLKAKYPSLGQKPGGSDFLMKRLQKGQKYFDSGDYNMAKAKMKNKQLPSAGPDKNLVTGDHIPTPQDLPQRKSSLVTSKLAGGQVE
# Chain of UniProt Q9UJY4 (Q9UJY4 whole entry, looked up): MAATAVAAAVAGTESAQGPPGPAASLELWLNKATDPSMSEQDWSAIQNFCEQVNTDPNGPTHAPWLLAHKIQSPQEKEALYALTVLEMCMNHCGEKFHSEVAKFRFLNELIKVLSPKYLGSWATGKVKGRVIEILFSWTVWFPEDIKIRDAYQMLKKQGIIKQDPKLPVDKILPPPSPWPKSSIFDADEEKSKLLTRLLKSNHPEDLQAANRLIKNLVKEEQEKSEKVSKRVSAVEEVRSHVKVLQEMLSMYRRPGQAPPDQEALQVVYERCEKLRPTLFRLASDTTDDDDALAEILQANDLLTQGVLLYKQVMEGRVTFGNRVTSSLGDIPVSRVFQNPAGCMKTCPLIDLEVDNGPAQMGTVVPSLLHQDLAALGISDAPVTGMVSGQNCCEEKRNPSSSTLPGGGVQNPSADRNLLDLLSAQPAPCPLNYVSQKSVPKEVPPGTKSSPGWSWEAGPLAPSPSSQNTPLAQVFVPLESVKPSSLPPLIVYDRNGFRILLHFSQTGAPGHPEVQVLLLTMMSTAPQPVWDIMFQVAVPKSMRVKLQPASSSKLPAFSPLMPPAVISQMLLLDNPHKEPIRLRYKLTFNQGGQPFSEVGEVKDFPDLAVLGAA
# Chain of UniProt Q14153 (Q14153 whole entry, looked up): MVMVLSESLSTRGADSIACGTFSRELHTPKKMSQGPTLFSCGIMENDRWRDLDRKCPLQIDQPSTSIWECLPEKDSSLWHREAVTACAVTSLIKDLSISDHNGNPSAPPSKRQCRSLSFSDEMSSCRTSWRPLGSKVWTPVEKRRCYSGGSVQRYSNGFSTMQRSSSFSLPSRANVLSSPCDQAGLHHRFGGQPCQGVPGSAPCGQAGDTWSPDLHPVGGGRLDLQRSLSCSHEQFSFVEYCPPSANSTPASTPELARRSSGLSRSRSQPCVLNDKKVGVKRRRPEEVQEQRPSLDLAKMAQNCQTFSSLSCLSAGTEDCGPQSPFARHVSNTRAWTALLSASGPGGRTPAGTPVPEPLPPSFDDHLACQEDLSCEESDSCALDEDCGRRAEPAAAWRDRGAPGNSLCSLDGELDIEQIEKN
# Chain of UniProt P57678 (P57678 whole entry, looked up): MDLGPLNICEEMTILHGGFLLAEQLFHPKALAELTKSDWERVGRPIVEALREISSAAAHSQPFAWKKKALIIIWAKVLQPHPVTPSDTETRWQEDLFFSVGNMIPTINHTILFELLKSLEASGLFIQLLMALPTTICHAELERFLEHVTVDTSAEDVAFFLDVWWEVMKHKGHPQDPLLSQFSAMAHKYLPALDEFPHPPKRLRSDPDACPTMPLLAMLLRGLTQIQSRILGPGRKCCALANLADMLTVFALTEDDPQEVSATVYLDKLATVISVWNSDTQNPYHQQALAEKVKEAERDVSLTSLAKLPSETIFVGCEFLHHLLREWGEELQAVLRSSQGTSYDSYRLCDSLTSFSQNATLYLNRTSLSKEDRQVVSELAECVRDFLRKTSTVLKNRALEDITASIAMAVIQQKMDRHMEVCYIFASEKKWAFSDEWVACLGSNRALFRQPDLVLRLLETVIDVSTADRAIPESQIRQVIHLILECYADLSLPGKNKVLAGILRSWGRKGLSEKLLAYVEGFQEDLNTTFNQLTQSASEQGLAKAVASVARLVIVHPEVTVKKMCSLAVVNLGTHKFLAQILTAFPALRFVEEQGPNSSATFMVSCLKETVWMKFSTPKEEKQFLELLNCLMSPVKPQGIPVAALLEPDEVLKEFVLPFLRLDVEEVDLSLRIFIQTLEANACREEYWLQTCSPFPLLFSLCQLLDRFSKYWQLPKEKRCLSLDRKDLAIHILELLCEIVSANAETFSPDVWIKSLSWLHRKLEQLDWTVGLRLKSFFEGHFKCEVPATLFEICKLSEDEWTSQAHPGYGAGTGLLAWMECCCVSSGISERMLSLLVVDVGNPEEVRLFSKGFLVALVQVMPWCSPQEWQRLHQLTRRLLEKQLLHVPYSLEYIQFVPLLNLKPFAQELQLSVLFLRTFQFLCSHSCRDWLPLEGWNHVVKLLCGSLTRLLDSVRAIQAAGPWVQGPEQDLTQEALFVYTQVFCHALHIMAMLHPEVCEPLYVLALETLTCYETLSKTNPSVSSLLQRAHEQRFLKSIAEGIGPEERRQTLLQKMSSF
# Chain of UniProt Q6P4F2 (Q6P4F2 whole entry, looked up): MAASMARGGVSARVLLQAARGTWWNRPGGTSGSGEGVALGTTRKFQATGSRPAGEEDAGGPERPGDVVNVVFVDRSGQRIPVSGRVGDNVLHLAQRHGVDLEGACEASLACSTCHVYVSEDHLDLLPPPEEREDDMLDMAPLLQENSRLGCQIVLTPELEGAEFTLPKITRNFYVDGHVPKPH
# Chain of UniProt Q8TB52 (Q8TB52 whole entry, looked up): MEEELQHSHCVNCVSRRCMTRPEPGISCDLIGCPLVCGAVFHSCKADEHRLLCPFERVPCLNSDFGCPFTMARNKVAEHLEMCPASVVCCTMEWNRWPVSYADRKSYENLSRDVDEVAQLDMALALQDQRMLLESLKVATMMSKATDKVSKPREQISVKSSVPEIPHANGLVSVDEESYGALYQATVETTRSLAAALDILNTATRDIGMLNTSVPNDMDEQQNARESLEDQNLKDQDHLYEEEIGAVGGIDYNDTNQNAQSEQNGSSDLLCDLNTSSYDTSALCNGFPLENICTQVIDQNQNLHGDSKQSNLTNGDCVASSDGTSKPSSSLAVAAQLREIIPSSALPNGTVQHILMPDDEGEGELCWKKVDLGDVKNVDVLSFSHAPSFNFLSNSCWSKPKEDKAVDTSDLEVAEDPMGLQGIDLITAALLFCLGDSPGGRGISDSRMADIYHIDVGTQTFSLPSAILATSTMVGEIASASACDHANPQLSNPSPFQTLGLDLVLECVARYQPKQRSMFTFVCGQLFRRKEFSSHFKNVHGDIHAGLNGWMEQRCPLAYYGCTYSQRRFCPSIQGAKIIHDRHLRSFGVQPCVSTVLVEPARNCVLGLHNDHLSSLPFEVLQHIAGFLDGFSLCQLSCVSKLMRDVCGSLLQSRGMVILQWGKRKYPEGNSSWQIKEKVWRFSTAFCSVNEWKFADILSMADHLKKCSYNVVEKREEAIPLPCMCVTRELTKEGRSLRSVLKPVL
# Chain of UniProt P23919 (P23919 whole entry, looked up): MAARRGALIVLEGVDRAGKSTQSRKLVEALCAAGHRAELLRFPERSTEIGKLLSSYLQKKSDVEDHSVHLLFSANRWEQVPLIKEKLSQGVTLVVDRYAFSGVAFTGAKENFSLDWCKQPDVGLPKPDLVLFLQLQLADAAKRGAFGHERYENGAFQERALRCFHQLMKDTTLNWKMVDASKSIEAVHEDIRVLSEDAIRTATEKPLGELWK
# Chain of UniProt Q6IPR1 (Q6IPR1 whole entry, looked up): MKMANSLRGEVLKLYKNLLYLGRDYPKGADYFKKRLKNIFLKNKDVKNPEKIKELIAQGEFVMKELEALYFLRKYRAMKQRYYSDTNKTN
row,Target,log2 fold change
1,GEMIN2 (UniProt O14893),-0.023
2,FYB1 isoform 3 (UniProt O15117),0.095
3,FANCD2 isoform 1 (UniProt Q9BXW9),0.012
4,EIF2B5 (UniProt Q13144),0.019
5,DTYMK (UniProt P23919),-0.029
6,FDX2 (UniProt Q6P4F2),-0.012
7,FNBP1L (UniProt Q5T0N5),0.012
8,GGA2 (UniProt Q9UJY4),-0.085
9,FBXO30 (UniProt Q8TB52),-0.041
10,ESRRA (UniProt P11474),0.029
11,EIF1 (UniProt P41567),-0.031
12,GEMIN4 (UniProt P57678),-0.014
13,ESPL1 (UniProt Q14674),0.251
14,EIF3I (UniProt Q13347),0.01
15,DTL (UniProt Q9NZJ0),0.089
16,FADS3 (UniProt Q9Y5Q0),-0.227
17,GGT7 (UniProt Q9UJ14),0.103
18,ETFRF1 (UniProt Q6IPR1),-0.031

row,Target,log2 fold change
1,FBXO9 (UniProt Q9UK97),-0.002
2,EXTL2 (UniProt Q9UBQ6),-0.059
3,ERI1 (UniProt Q8IV48),-0.022
4,FAM53B (UniProt Q14153),0.055
5,EP400 isoform 5 (UniProt Q96L91),-0.014
6,"ENO1, A0A2R8YEM5",-0.048
7,GART (UniProt P22102),0.011
8,ESYT2 (UniProt H7BXI1),-0.001
9,EIF2B3 (UniProt Q9NR50),-0.01
10,EP300 (UniProt Q09472),0.025
11,EEF1AKNMT (UniProt Q8N6R0),0.013
12,ERLIN2 (UniProt O94905),0.016
13,"EPB41, A0A2R8Y6D0",-0.071
14,FAM83D (UniProt Q9H4H8),0.035
15,EDC4 (UniProt Q6P2E9),0.027
16,EPHX2 (UniProt P34913),0
17,GAMT (UniProt Q14353),-0.002
18,ENSA isoform 3 (UniProt O43768),-0.024

# Compound: Cc1sc2c(c1C)C(c1ccc(Cl)cc1)=N[C@@H](CC(=O)OC(C)(C)C)c1nnc(C)n1-2
# Test: as above
# How it was run: as §1
row,Target,log2 fold change
1,GEMIN2 (UniProt O14893),0.015
2,FYB1 isoform 3 (UniProt O15117),0.008
3,FANCD2 isoform 1 (UniProt Q9BXW9),-0.018
4,EIF2B5 (UniProt Q13144),0.023
5,DTYMK (UniProt P23919),-0.096
6,FDX2 (UniProt Q6P4F2),0.062
7,FNBP1L (UniProt Q5T0N5),-0.032
8,GGA2 (UniProt Q9UJY4),0.062
9,FBXO30 (UniProt Q8TB52),0.036
10,ESRRA (UniProt P11474),0.046
11,EIF1 (UniProt P41567),-0.035
12,GEMIN4 (UniProt P57678),0.04
13,ESPL1 (UniProt Q14674),0.136
14,EIF3I (UniProt Q13347),0.019
15,DTL (UniProt Q9NZJ0),-0.032
16,FADS3 (UniProt Q9Y5Q0),-0.06
17,GGT7 (UniProt Q9UJ14),-0.015
18,ETFRF1 (UniProt Q6IPR1),-0.02

row,Target,log2 fold change
1,FBXO9 (UniProt Q9UK97),0.089
2,EXTL2 (UniProt Q9UBQ6),-0.185
3,ERI1 (UniProt Q8IV48),-0.015
4,FAM53B (UniProt Q14153),-0.088
5,EP400 isoform 5 (UniProt Q96L91),0.06
6,"ENO1, A0A2R8YEM5",-0.028
7,GART (UniProt P22102),0.057
8,ESYT2 (UniProt H7BXI1),0.048
9,EIF2B3 (UniProt Q9NR50),0.004
10,EP300 (UniProt Q09472),0.005
11,EEF1AKNMT (UniProt Q8N6R0),0.018
12,ERLIN2 (UniProt O94905),-0.126
13,"EPB41, A0A2R8Y6D0",0.048
14,FAM83D (UniProt Q9H4H8),-0.02
15,EDC4 (UniProt Q6P2E9),0.008
16,EPHX2 (UniProt P34913),0.119
17,GAMT (UniProt Q14353),0.114
18,ENSA isoform 3 (UniProt O43768),-0.008
